High-throughput results from PubChem BioAssay.
GAA inh = inhibitors of human lysosomal alpha-glucosidase | P10253 | purified human GAA, 4-MU-alpha-glucoside fluorescence | Potency, µM (series often up to 76.9 µM), hits mostly inhibitors | 200,000 compounds, 0.005% hits | AID 1466
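Fluorogenic assay: 4 nM human alpha-glucosidase with 400 uM 4-methylumbelliferyl-alpha-D-pyranoside in 50 mM citrate/phosphate, 0.005% Tween-20, pH 5.0, 20 min at room temperature. Compounds tested up to 77 uM; AC50 from Hill fits.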
GAA glycogen mod = alters human alpha-glucosidase cleavage of glycogen; P10253; recombinant GAA, glycogen substrate, Amplex Red glucose oxidase fluorescence; Potency, µM (titrated, usually from 76.4 µM), most hits filed as inhibitors; 300,000 compounds, 0.38% hits; AID 2100;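 also: the screen sought inhibitors and activators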
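Natural-substrate format: glycogen cleavage by 4 nM human enzyme, glucose read by Amplex Red coupling (Ex 573, Em 610 nm). Normalized to enzyme and no-enzyme controls.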
Coupling enz = inhibits coupling enzyme system, counter-screen for aldolase hits. activity change, negative = inhibition, % at 58.2 µM, hits read low. 290,000 compounds, 0.67% hits. coupling enzyme system counterscreen, AmpLite Red fluorescence; in the data active = activity change below about -30%
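Counterscreen lacking aldolase: glyceraldehyde-3-phosphate coupling-enzyme reagent preincubated 10 min at RT with compound (at 57.5 uM final), then substrate/coupling system with AmpLite Red added; fluorescence read at 525/598 nm after 20 min RT.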
GAA spleen mod = inhibits or activates alpha-glucosidase in human spleen homogenate; P10253; human spleen homogenate, 4-MU-alpha-glucoside fluorescence; Potency, µM (doses to about 79.9 µM), most hits filed as inhibitors; 240,000 compounds, 0.006% hits; AID 2112
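Human spleen homogenate (1 ug) with 4-methylumbelliferyl-alpha-D-glucopyranoside (1 mM final) in 50 mM citrate/phosphate pH 5.0, 0.01% Tween-20; 40 min at 37 C. Stopped at pH 10; 4-MU fluorescence Ex 365/Em 440 nm; AC50 by Hill fit.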
B2AR arrestin = agonists driving beta-arrestin recruitment to human beta2-adrenergic receptor | P07550 | beta-arrestin recruitment to beta2AR, cell-based reporter | Potency, µM (highest dose often 46.1 µM), usual class: activators | 330,000 compounds, 0.02% hits; also: nearly all actives have a fitted effect of over 65% in size
Target sequence (P07550 whole entry, looked up): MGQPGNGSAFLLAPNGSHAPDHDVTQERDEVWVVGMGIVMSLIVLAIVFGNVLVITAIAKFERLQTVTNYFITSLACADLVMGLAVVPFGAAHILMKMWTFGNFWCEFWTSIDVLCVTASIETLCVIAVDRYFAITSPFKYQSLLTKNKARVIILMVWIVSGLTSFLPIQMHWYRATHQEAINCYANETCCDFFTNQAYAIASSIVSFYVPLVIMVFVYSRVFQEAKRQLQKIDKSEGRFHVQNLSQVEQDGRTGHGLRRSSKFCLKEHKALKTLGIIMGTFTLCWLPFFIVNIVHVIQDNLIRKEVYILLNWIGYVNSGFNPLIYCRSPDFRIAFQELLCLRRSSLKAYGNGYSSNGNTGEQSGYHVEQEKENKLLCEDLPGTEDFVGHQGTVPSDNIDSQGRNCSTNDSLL
Of the large screens only hits and unclear results are named; the others gave an inactive call. Sampled rows, rich in hits. Any-hit rate of the full collection: about 0.85%. Unless noted, calls follow the shape of the dose curve; as a rule, active = well fitted curve in the direction sought with a large enough effect; inconclusive = small, poorly fitted or top-dose-only effect, or another doubt; inactive = no such curve, though single readings can be large; an effect the other way counts as inactive or inconclusive.

COc1ccc(-c2nc3ccccc3n2Cc2ccccc2)cc1	none
CSCC[C@H](NC(=O)[C@@H]1CCCN1C(=O)CNC(=O)[C@H](CCCCN)NC(=O)[C@H](Cc1cnc[nH]1)NC(=O)[C@H](CO)NC(=O)[C@H](CC(C)C)NC(=O)[C@H](CCCNC(=N)N)NC(=O)[C@@H]1CCCN1C(=O)[C@H](CCCNC(=N)N)NC(=O)[C@H](CCC(N)=O)NC(=O)[C@H](CCCNC(=N)N)NC(=O)[C@H](CCCNC(=N)N)NC(=O)[C@H](Cc1ccccc1)NC(=O)[C@@H](N)CCCCN)C(=O)N1CCC[C@H]1C(=O)N[C@@H](Cc1ccccc1)C(=O)O	none (no result: GAA inh, GAA glycogen mod, B2AR arrestin)
Cc1ccccc1-c1ccc(C=Nc2c(C)n(C)n(-c3ccccc3)c2=O)o1	GAA glycogen mod 16µM
COc1ccc(N=Cc2[nH]c3ccccc3c2O)cc1	Coupling enz -38.0
COc1cc(/C=N/Nc2nc3ccccc3[nH]2)ccc1O	GAA glycogen mod 22µM
COc1cc(NC2CCCCC2O)c2nc(-c3ccc(Cl)cc3)ccc2c1 (configuration not stated)	Coupling enz -31.0 (no result: GAA inh)
CCN(Cc1ccccc1)C(=O)CN(c1ccc(OC)cc1)S(=O)(=O)c1c(C)nn(C)c1C	none (no result: GAA inh, Coupling enz, GAA spleen mod, B2AR arrestin)
CC(=O)N1CCN(c2ccc(NCc3ccc4c(c3)OCO4)cc2)CC1	GAA glycogen mod 22.2µM, Coupling enz -33.4
CC(=O)Nc1ccc(NC2=C/C(=N/S(=O)(=O)c3cccs3)c3ccccc3C2=O)cc1	Coupling enz -35
COC(=O)C1=COC(C)C2CN3CCc4c([nH]c5ccccc45)C3CC12 (configuration not stated)	none
O=C(O)c1cc(NCc2ccc3c(c2)OCO3)ccc1N1CCOCC1	GAA glycogen mod 4.97µM
C[C@@H](O)CCC[C@H](O)/C=C/[C@H]1[C@H](O)CC(=O)[C@@H]1C/C=C\CCCC(=O)O	none (no result: GAA inh, GAA glycogen mod, B2AR arrestin)
Cc1cc(C)n(/N=C\c2c(O)ccc3ccccc23)c(=O)c1C(N)=O	Coupling enz -32
CC(C)[n+]1ccn(C2=C([O-])c3ccccc3C(=O)/C2=N\S(=O)(=O)c2ccccc2)c1	Coupling enz -43.5 (no result: GAA inh)
COC(=O)c1ccccc1-c1ccc(C(c2c(C)[nH][nH]c2=O)c2c(C)[nH][nH]c2=O)o1	none
CC1CCC2C(=O)N3C(CCC(C)[C@@H]3c3ccc(-c4ccco4)cc3)C(=O)N2C1c1cccc(N2CCCC2=O)c1 (some centres not stated)	none (no result: GAA inh, GAA glycogen mod, B2AR arrestin)
COc1ccc(NC(=S)N2CCCC(c3nc4ccc(C)cc4[nH]3)C2)cc1 (configuration not stated)	GAA inh inconclusive, GAA glycogen mod inconclusive
CC(C)(C)c1cc[n+](C2=C([O-])c3ccccc3C(=O)/C2=N\S(=O)(=O)c2ccccc2)cc1	Coupling enz -59.7 (no result: GAA inh)
C=CCOC(=O)N[C@@H](CCc1ccccc1)C(C(C)=O)C(C)=O	none (no result: GAA inh, GAA glycogen mod, B2AR arrestin)
O=C1C2C(c3ccccc3)CC=CC2C(c2ccc(C(F)(F)F)cc2)N1Cc1ccccc1 (configuration not stated)	none (no result: GAA inh, GAA glycogen mod, B2AR arrestin)
CC(C)(C)n1nnnc1C(c1ccncc1)N1CCN(c2ccc(O)cc2)CC1 (configuration not stated)	GAA glycogen mod 17.6µM
CN(C)c1ccc(N2C(=O)CC(Nc3ccc(N4CCOCC4)cc3)C2=O)cc1 (configuration not stated)	GAA glycogen mod inconclusive
COc1cc(/C=N/NC(=O)C(=O)/C=C2\NC(C)(C)Cc3ccccc32)ccc1O	GAA glycogen mod 35µM (no result: GAA inh)
CCCCC[n+]1ccn(C2=C([O-])c3ccccc3C(=O)/C2=N\S(=O)(=O)c2ccccc2)c1	none (no result: Coupling enz)
CC(C)c1ccc(Nc2c(-c3ccccn3)nc3ccccn23)cc1	GAA glycogen mod 5.6µM (no result: GAA inh, Coupling enz, GAA spleen mod, B2AR arrestin)
CCCCC(CC)COCC1CO1 (configuration not stated)	none (no result: GAA inh, GAA glycogen mod, Coupling enz, B2AR arrestin)
COC(=O)[C@@]1(Cc2ccc(OC)cc2)[C@H]2c3cc(C(=O)N4CCCC4)n(CCc4c[nH]c5cc(F)ccc45)c3C[C@H]2CN1C(=O)c1ccccc1	none (no result: GAA inh, GAA glycogen mod, B2AR arrestin)
NC(=S)n1[nH]c(-c2ccc([N+](=O)[O-])cc2)c(N=Nc2ccc(Cl)cc2)c1=O	B2AR arrestin 16µM
Cc1cc(C)c2c(-n3cccc3)c(C(=O)NNS(=O)(=O)c3ccc(Cl)cc3)sc2n1	GAA glycogen mod 20µM
O=C1c2ccccc2C(=O)c2c1cccc2-n1nnc2ccccc21	none (no result: GAA inh)
CC(=O)Oc1c(Br)cc(N(C(C)=O)S(=O)(=O)c2ccccc2)c2ccccc12	Coupling enz -45 (no result: GAA inh, GAA spleen mod)
O=C1C(N2CCOCC2)=C(n2nnc3ccccc32)C(=O)c2ccccc21	Coupling enz -41.3
Cc1ccc(S(=O)(=O)Oc2cccc(/C=N/Nc3ccc(C(=O)O)cc3)c2)cc1	GAA glycogen mod inconclusive, Coupling enz -41.2 (no result: GAA inh)
COC(=O)c1c(N)n(-c2ccc(N3CCOCC3)cc2)c2nc3ccccc3nc12	none
COC(=O)C1=CO[C@@H](C)[C@@H]2CN3CCc4c([nH]c5ccccc45)[C@@H]3C[C@H]12	Coupling enz -31 (no result: GAA inh, GAA glycogen mod, B2AR arrestin)
COc1ccc(NC(=S)Nc2ccc(N)c([N+](=O)[O-])c2)cc1	GAA glycogen mod 40µM
CCC(=O)OCC(=O)C1(OC(=O)CC)C(C)CC2C3C(Cl)CC4=CC(=O)C=C[C@@]4(C)C3C(O)C[C@@]21C (some centres not stated)	none (no result: GAA inh, GAA glycogen mod, B2AR arrestin)
COc1ccc(NC(=O)c2ccc(NC(=O)c3ccco3)cc2)c(OC)c1	none (no result: GAA inh, GAA spleen mod)
Cc1ccn2c(Nc3ccccc3)c(-c3ccccn3)nc2c1	GAA glycogen mod inconclusive
